From publication PMC4336329 (PLoS ONE, 2015)
In all, about 310,000 compounds went through this assay and about 2,200 (0.71%) showed an effect of 50% or more. Effects have a minus sign here. What follows is part of a selection rich in strong results, with near analogues and random picks from the rest.

Molecular target: human ether-à-go-go-related gene (hERG) potassium channel (human, UniProt Q12809)
Assay: primary screen, population patch clamp on CHO cells stably expressing hERG; higher = less effect of the substance

human ether-à-go-go-related gene (hERG) potassium channel, sequence (Q12809 whole entry, looked up): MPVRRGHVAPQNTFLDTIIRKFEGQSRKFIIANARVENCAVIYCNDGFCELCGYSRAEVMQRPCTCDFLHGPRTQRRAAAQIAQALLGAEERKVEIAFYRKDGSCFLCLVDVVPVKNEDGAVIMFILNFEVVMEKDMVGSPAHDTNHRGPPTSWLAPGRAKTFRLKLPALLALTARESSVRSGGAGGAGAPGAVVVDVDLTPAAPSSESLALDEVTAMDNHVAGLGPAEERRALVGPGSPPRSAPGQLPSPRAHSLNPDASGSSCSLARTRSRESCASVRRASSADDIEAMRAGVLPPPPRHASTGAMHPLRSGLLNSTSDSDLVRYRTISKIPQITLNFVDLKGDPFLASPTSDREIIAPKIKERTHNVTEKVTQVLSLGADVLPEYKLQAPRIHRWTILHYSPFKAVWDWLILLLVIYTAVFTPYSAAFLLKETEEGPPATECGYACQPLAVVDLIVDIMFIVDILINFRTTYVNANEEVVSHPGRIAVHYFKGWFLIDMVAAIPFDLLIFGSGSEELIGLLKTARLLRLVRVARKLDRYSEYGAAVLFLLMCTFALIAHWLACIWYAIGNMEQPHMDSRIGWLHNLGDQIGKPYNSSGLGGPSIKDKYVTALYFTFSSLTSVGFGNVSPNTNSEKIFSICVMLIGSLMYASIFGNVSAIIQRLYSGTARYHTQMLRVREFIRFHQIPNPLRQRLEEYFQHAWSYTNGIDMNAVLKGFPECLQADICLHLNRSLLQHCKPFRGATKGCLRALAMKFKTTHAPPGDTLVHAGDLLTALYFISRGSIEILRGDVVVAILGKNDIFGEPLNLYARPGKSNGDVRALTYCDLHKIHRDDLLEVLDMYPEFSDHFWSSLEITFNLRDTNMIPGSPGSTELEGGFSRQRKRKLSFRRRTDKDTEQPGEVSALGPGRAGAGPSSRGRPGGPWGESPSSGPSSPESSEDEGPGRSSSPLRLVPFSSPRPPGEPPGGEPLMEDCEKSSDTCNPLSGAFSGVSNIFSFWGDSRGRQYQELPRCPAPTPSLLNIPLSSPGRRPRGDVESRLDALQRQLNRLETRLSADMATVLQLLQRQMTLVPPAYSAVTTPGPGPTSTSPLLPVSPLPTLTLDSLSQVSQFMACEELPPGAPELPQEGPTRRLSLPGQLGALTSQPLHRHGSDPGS

SMILES	hERG current change (%, negative = inhibition) at 1uM [%]
O=C(CSc1ccc2nnc(-c3ccccn3)n2n1)N1CCOCC1	6.32
CC(C)[C@H](NC(=O)CCn1nnc2ccccc2c1=O)C(=O)O	17.3
C=CCn1c(SCC(=O)C(C)(C)C)nnc1-c1cccs1	-9.56
CN(C)CCCN(C(=O)c1ccco1)c1nc(-c2ccc(Cl)cc2)cs1.Cl	-70.8
O=C(NCc1ccco1)c1sc(=S)n2c1[nH]c(=O)c1ccccc12	-4.07
CN1CCCN(C(=O)c2ccc(Cl)s2)CC1	-50.5
O=C1CC2(CCN(C(=O)C3CC(=O)N(c4ccccc4)C3)CC2)Oc2ccccc21 (stereo not shown)	-51.5
CN(Cc1nc2ccccc2c(=O)[nH]1)C(=O)c1cccc(S(=O)(=O)N2CCCCCC2)c1	4.23
O=C(O)c1cn(Cc2ccccc2)c2ccc(Cl)cc2c1=O	-84.4
COCCNC(=O)CSc1nc2ccccc2c(=O)n1CCC(=O)N1CCN(c2ccccc2)CC1	6.84
CCN1C(=O)N(CC)C2NC(=S)NC21 (stereo not shown)	7.44
C[C@@H]1CC=C[C@H]2[C@H]1C(=O)N(Cc1ccccc1)[C@H]2c1ccc(-c2ccoc2)cc1F	17.9
O=C(c1cc(Br)ccc1Cl)N1CCN(c2ccc(N3CCOCC3)nn2)CC1	5.71
O=C(CSc1nc(O)cc(=O)[nH]1)Nc1ccc2c(c1)CCC2	18.4
O=C(O)c1cc2ccccc2cc1Nc1ccccc1	6.84
Cc1cc(OCC(=O)NCCCN2CCCC2=O)c2c(C)cc(=O)oc2c1	19
COc1ccc(CCNC(=O)c2cc3c(=O)n4ccccc4nc3n(CCCN3CCOCC3)c2=N)cc1	-88.9
CCn1c(CCc2ccccc2)nnc1SCC(N)=O	13.3
CCOC(=O)N1CCN(C(=O)/C(=C/c2cccc3ccccc23)NC(=O)c2ccc(OC)cc2)CC1	-10.5
CC(C)Cc1ccc(CN2CCCC(NC(=O)c3ccnn3C)C2)cc1 (stereo not shown)	-50.4
O=C(COC(=O)C1CCCCC1)Nc1ccccc1OC(F)F	12.3
COC(=O)c1ccc(Nc2cc(C)nc3ccc(C)cc23)cc1.Cl	-9.09
O=c1cc(O)c2c(=O)n(C3CCCCC3)c3ccccc3c2o1	10.4

SMILES	hERG current change (%, negative = inhibition) at 1uM [%]
CCC1(C)Cc2ccccc2-c2nc3n(c(=O)c21)CCS3 (stereo not shown)	12
Fc1ccc(-c2nc3c(-c4ccc(F)cc4)cnn3cc2CCN2CCOCC2)cc1	-3.19
COc1ccc(CN2C3CCCC2CC(NC(=O)/C=C/c2ccccc2)C3)cc1 (stereo not shown)	-84.2
CCOc1ccccc1NC(=O)C(NCCN(C)C)c1ccccc1.O=C(O)C(=O)O (stereo not shown)	-49.1
COc1ccc(N2CCN(c3ncnc4c3cnn4-c3ccc(C)cc3C)CC2)cc1	13.6
Cc1ccc(SC[C@H](c2ccccc2)N2CCN(CCc3ccccc3)CCC2=O)cc1	-10.2
O=C(NCCCCc1ccccc1)C12CN(Cc3ccccc3)CC1C(c1cccc([N+](=O)[O-])c1)=NO2 (stereo not shown)	10.9
O=C(NNC(=O)c1cccs1)c1ccc(Cl)cc1	9.36
O=C(NC1CC2CCCC(C1)N2Cc1ccccc1)c1cccc(F)c1 (stereo not shown)	-29.8
CN(C(=O)c1ccc2c(c1)OCO2)C1CCCCC1	6.85
O=C(O)c1cccc(N2C(=O)CSC2=S)c1	11.7
Cc1ccc(C(=O)N/C(=C\c2sccc2C)C(=O)NCc2ccncc2)cc1	-1.07
Cn1c(CCNC(=O)c2ccccc2F)nnc1SCc1nc2ccccc2c(=O)[nH]1	11.4
OCCC1CN(Cc2cccn2-c2ncccn2)CCN1Cc1ccc(F)cc1 (stereo not shown)	-74.7
CCOC(=O)c1c(CN(CC)CC)n(C)c2cc(Br)c(O)cc12.Cl	-45
CC(C)CC(C)NC(=O)c1ccc(C(F)(F)F)cc1 (stereo not shown)	10.6
Cc1ccc(OCC(=O)Nc2ccc3c(c2)nc(CCN2CCCCC2)n3C)cc1	-60
CNC(=S)Nc1cc(C(F)(F)F)ccc1Cl	-4.86
CC1(C)Cc2cccc(OCC(=O)N3CCN(c4ccc(F)cc4)CC3)c2O1	-16.2
CCOC(=O)c1cnc2ccc(OC)cc2c1NCc1ccccc1	-33.4
COc1cccc2c1OCC(CN1CCN(Cc3ccccc3F)C(CCO)C1)=C2 (stereo not shown)	12
CCCCn1c(=N)n(CC(O)c2ccccc2)c2ccccc21.Cl (stereo not shown)	-36.7
Clc1ccc(-c2nc(NCCN3CCOCC3)c3ccccc3n2)cc1	-16.9
